Measurements as given in PubChem BioAssay (NCI).
About 83,000 compounds went through this panel and 20% of them were active in at least one assay; those are over-represented in the sample as a whole.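 Treatment: one concentration, 48 hours, 96-well format. Scoring: percent growth, with anything below 10 considered active.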 Activity calls are given as the source filed them.

Each compound was assayed on HOP-62 NSCLC (assay: NCI-60 one-dose screen, 48 h (100 = growth as untreated, 0 = no growth, -100 = all killed)). Conditions: 10 µM.
COc1ccc(C(=O)N2C=Cc3ccccc3C2C#N)cc1 (stereo not given) was tested, and the growth was 89.4% (inactive).
In the case of O=[N+]([O-])c1ccc(/C(=C/c2ccccc2)[n+]2ccccc2)cc1, the growth is reported as 110% (inactive).
In the case of CCOc1ccccc1/C=N\N=C(\N)N/N=C/c1ccccc1OCC, the growth is reported as 43.7% (inactive).
In the case of NC1=CC(=O)C(=O)c2cccnc21, the growth is reported as 80.2% (inactive).
With Nc1ncc(-c2cnn(C3CCNCC3)c2)cc1-c1nc2ccccc2o1 the growth was 24.3% (inactive).
In the case of COC(=O)CC[C@@H](C)[C@H]1CC[C@H]2[C@@H]3CC[C@@H]4C[C@H](O)CC[C@]4(C)[C@H]3C[C@H](O)[C@]12C, the growth is reported as 109% (inactive).
With Cc1ccc(C(=O)C2C(=O)C3CCC2C3)cc1 (stereo not given) the growth was 99.6% (inactive).
For S=C1N(c2ccccc2)CN(C2CCCCC2)CN1c1ccccc1, the growth was 99.9% (inactive).
COc1ccc(/C(=N\N)C(=O)c2ccccc2)cc1 (tested in a mixture with another compound) was tested, and the growth was 100% (inactive).
In the case of COC(=O)c1c[nH]c2cc(OC(C)C)c(OC(C)C)cc2c1=O, the growth is reported as 37.9% (inactive).
With O[C@@H]1CO[C@H]2[C@@H]1OC[C@@H]2O the growth was 107% (inactive).
For CC(=O)Nc1ccc(S(=O)(=O)c2ccnc3cc(Cl)ccc23)cc1, the growth was 99.1% (inactive).
c1ccc(/C(=N\Nc2ccc3ccccc3n2)c2ccccn2)cc1 was tested, and the growth was 5.49% (active).
COc1cc2c(Nc3ccc(-c4ccc(N)cc4)cc3)ncnc2c(OC)c1OC was tested, and the growth was 85.9% (inactive).
With COc1nc2c(c(=O)n1C)CN(c1ccccc1)C(=O)C(C)N2 (stereo not given) the growth was 88.1% (inactive).
